# Measured values reported in PMC5540273 (PLoS ONE, 2017).
# Experiments:
# Conditions in all cases: concentration: 1 μM, replicates: in singlicate; n = 1
# CDKL2 = test system: CDKL2
# CDKL3 = test system: CDKL3
# CDKL5 = test system: CDKL5
# CHEK1 = test system: CHEK1
# CHEK2 = test system: CHEK2
# CIT = test system: CIT
# CLK1 = test system: CLK1
# CLK2 = test system: CLK2
# CLK3 = test system: CLK3
# CLK4 = test system: CLK4
# 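Note: KINOMEscan kinase panel screen.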
SMILES,%Inh (CDKL2),%Inh (CDKL3),%Inh (CDKL5),%Inh (CHEK1),%Inh (CHEK2),%Inh (CIT),%Inh (CLK1),%Inh (CLK2),%Inh (CLK3),%Inh (CLK4)
CS(=O)(=O)CCNCc1nc(-c2ccc3ncnc(Nc4ccc(OCc5cccc(F)c5)c(Cl)c4)c3c2)cs1.Cl [GW583340],2%,0%,0%,0%,0%,23%,33%,0%,12%,0%
Clc1ccc(-c2cc(-c3c[nH]nc3-c3ccccn3)ccn2)cc1 [GW681251],11%,22%,0%,0%,0%,4%,13%,0%,4%,20%
Cl.Cl.c1ccc(-c2cc3ccncc3cc2OC2CCNCC2)cc1 [GSK1122999],10%,0%,7%,3%,0%,55%,64%,32%,4%,71%
FC(F)(F)c1ccc(-c2nn3ncccc3c2-c2ccnc(Nc3cccc(C(F)(F)F)c3)n2)cc1 [GW828205],0%,0%,0%,0%,0%,16%,4%,0%,0%,0%
Cl.c1ccc(Cn2ncc3cc(Nc4ncnc5ccccc45)ccc32)cc1 [GW273749],8%,0%,3%,0%,30%,26%,42%,6%,0%,4%
